# Laboratory results taken from PubChem BioAssay AID1851 (National Center for Advancing Translational Sciences (NCATS), 2009).
# The campaign covered roughly 16,000 compounds. About 2,600 (16%) were called active. Inconclusive results (about 20%) are left out. The full list was thinned out, with actives kept by preference. A number with no mark means an inactive call. Calls follow the shape of the dose curve; as a rule, active = well fitted curve in the direction sought with a large enough effect; inconclusive = small, poorly fitted or top-dose-only effect, or effect the other way; inactive = no such curve, though single readings can be large or run the other way.
# Target: Cytochrome P450 2D6 (Homo sapiens) (UniProt P10635)
# Test: Cytochrome panel assay with activity outcomes
# Conditions: recombinant CYP, pro-luciferin dealkylation, luminescence, p450-cyp2d6; series mostly up to 57.1 µM
# % is scaled to controls: 0 for no effect and ±100 for the full control effect.
# Chain of Cytochrome P450 2D6 (Homo sapiens) (P10635 whole entry, looked up): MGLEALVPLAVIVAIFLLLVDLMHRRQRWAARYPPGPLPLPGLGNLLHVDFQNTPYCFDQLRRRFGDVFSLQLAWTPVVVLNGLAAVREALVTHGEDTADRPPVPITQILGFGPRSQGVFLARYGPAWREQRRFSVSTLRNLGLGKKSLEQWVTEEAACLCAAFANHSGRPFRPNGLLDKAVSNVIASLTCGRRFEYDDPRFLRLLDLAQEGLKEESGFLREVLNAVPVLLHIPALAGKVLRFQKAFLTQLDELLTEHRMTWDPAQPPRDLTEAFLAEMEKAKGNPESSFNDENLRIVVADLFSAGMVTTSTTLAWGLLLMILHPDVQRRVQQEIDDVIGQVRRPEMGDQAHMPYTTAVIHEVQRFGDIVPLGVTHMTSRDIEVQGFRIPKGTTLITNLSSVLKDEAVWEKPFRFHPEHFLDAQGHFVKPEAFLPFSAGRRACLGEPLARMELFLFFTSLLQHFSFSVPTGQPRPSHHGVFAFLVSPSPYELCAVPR
SMILES,AC50,"activity, negative = inhibition"
CN1CCc2nc3ccc(F)cc3c(C(N)=O)c2C1,inactive,
CC(C)Oc1cccnc1N(C)C1CCN(Cc2ccccc2)CC1,7.94 µM (active),
N[C@@]1(C(=O)O)CC[C@H](C(=O)O)C1,inactive,
NCCc1c[nH]c2ccc(C(N)=O)cc12,inactive,
COc1ccc(C[C@H]2NC[C@H](O)[C@@H]2OC(C)=O)cc1,7.94 µM (active),
C[C@]12CC[C@H](O)C[C@@H]1CC[C@H]1[C@H]2CC[C@]2(C)C(=O)CC[C@@H]12,inactive,
CN1[C@H]2CC(=O)C[C@@H]1[C@@H](O)C2,,6.02% [at 25.6 µM]
CCCCCCCCCCCCCC(=O)O[C@H]1[C@@H](C)[C@@]2(O)[C@@H](C=C(CO)C[C@]3(O)C(=O)C(C)=C[C@@H]23)C2C(C)(C)[C@]21OC(C)=O (stereo not given in full),inactive,
O=C1C[C@@H](c2ccc(O)cc2)Oc2cc(O)cc(O)c21,inactive,
NC(N)=NC(=O)c1nc(Cl)c(N)nc1N,inactive,
N#CC(=C(/N)Sc1ccccc1N)/C(C#N)=C(/N)Sc1ccccc1N,0.02 µM (active),
CC(NCc1ccc(Cl)cc1)C(O)c1ccccc1 (stereo not given),0.0708 µM (active),
COc1ccc2[nH]c3c(c2c1)CCN=C3C,0.631 µM (active),
O=[N+]([O-])c1cc(O)c(O)c([N+](=O)[O-])c1,inactive,
COc1ccc(OC)c([C@H](O)[C@H](C)N)c1,inactive,
CCN(CC)c1ccc(/C=C2/C(=O)NC(=O)N(CC3CCCO3)C2=O)cc1 (stereo not given),inactive,
COCCCNC(=S)NC1CC2CCCC(C1)N2Cc1cccs1 (stereo not given),0.891 µM (active),
CC(C)C[C@H]1C(=O)N2CCC[C@@H]2[C@]2(O)O[C@](NC(=O)[C@@H]3C=C4c5cccc6[nH]c(Br)c(c56)C[C@H]4N(C)C3)(C(C)C)C(=O)N12,inactive,
C#C[C@@]1(O)CC[C@@H]2[C@@H]3CCC4=CC(=O)CC[C@@]4(C)[C@H]3CC[C@]21C,,3.54% [at 25.6 µM]
NC(=O)COc1c(F)cc(SCCNS(=O)(=O)c2ccccc2)cc1F,inactive,
